Several values for one entry are separate records, joined by “and”; a condition that tells them apart may be missing. Equal values may be shown once. The source holds several records for some structures; these can differ, active in one and inactive in another. Activity calls are given as the source filed them. How the source made its calls: active means hit-call score of the fitted dose curve at least 0.9, where 1 is the maximum; inactive means score below 0.9.
Key:
[1] = read-out: Thrombomodulin, THBD (gene 7056); assay: BSK_CASM3C_Thrombomodulin: BioMAP Diversity Plus: CASM3C Assay for Thrombomodulin Biomarker Activity (AID 2283051); details: primary human coronary artery smooth muscle cells; actives raise or lower the signal;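 further: thrombomodulin protein level measured by ELISA 24 h after dosing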
[2] = read-out: Tissue Factor, F3 (gene 2152); assay: BSK_CASM3C_TissueFactor: BioMAP Diversity Plus: CASM3C Assay for Tissue Factor Biomarker Activity (AID 2283052); details: primary human coronary artery smooth muscle cells; actives raise or lower the signal;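 further: cell surface tissue factor protein level read by ELISA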
[3] = read-out: Interferon-gamma inducible Protein 10 (IP10), CXCL10 (gene 3627); assay: BSK_hDFCGF_IP10: BioMAP Diversity Plus: hDFCGF Assay for Interferon-gamma inducible Protein 10 (IP10) Biomarker Activity (AID 2283053); details: primary human foreskin fibroblasts; actives raise or lower the signal
Method in brief: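 Cells: human dermal foreskin fibroblasts. Exposure: 24 h post-dosing. Detection: IP-10 ELISA, with values expressed against DMSO controls and fitted in both directions.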

[4] = read-out: Urokinase-type plasminogen activator receptor (uPAR), PLAUR (gene 5329); assay: BSK_CASM3C_uPAR: BioMAP Diversity Plus: CASM3C Assay for Urokinase-type plasminogen activator receptor (uPAR) Biomarker Activity (AID 2283054); details: primary human coronary artery smooth muscle cells; actives raise or lower the signal;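 further: cell-surface uPAR protein level quantified by ELISA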
[5] = read-out: Vascular cell adhesion molecule 1 (VCAM1), VCAM1 (gene 7412); assay: BSK_CASM3C_VCAM1: BioMAP Diversity Plus: CASM3C Assay for Vascular cell adhesion molecule 1 (VCAM1) Biomarker Activity (AID 2283055); details: primary human coronary artery smooth muscle cells; actives raise or lower the signal;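 further: VCAM-1 protein level quantified by ELISA on the cells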
[6] = read-out: Collagen III, COL3A1 (gene 1281); assay: BSK_hDFCGF_CollagenIII: BioMAP Diversity Plus: hDFCGF Assay for Collagen III Biomarker Activity (AID 2283056); details: primary human foreskin fibroblasts; actives raise or lower the signal
Method in brief: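 Response relative to DMSO, fitted in both directions, reflects ELISA-measured collagen III in human primary skin fibroblasts 24 h after compound addition.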

[7] = read-out: Epidermal growth factor receptor (EGFR), EGFR (gene 1956); assay: BSK_hDFCGF_EGFR: BioMAP Diversity Plus: hDFCGF Assay for Epidermal growth factor receptor (EGFR) Biomarker Activity (AID 2283057); details: primary human foreskin fibroblasts; actives raise or lower the signal
Method in brief: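 Dosing human primary skin fibroblasts, then measuring surface EGFR by ELISA at 24 h, gives the endpoint; gains and losses relative to DMSO were fitted in both directions.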

[8] = BSK_hDFCGF_Proliferation: Cell Proliferation Assessment in the BioMAP Diversity Plus: hDFCGF Assay (AID 2283059); details: primary human foreskin fibroblasts;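 further: curves fitted for both rise and fall of signal versus DMSO baseline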
Method in brief: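 Primary human foreskin fibroblasts, sub-confluent; […]; 10% TCA fix, 0.1% SRB stain, A560 total protein. Gain/loss fitted bidirectionally vs DMSO control.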

[9] = read-out: Macrophage colony-stimulating factor (MCSF), CSF1 (gene 1435); assay: BSK_hDFCGF_MCSF: BioMAP Diversity Plus: hDFCGF Assay for Macrophage colony-stimulating factor (MCSF) Biomarker Activity (AID 2283060); details: primary human foreskin fibroblasts; actives raise or lower the signal
Method in brief: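 fibroblasts (human foreskin, primary), 24 h post-dose; M-CSF by ELISA; bidirectional fit, DMSO = baseline.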

[10] = BSK_hDFCGF_SRB: Viability Assessment in the BioMAP Diversity Plus: hDFCGF Assay (AID 2283061); details: primary human foreskin fibroblasts;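 further: cells exposed to compound for 24 h before the read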
Method in brief: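 SRB-based viability read on primary human skin fibroblasts at 24 h: TCA fixation, 0.1% dye, 560 nm. Gain or loss of signal is fitted against the DMSO negative control.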

[11] = read-out: TIMP metallopeptidase inhibitor 1 (TIMP1), TIMP1 (gene 7076); assay: BSK_hDFCGF_TIMP1: BioMAP Diversity Plus: hDFCGF Assay for TIMP metallopeptidase inhibitor 1 (TIMP1) Biomarker Activity (AID 2283062); details: primary human foreskin fibroblasts; actives raise or lower the signal
Method in brief: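 Bidirectional curve fitting against DMSO baseline yielded this endpoint, based on ELISA detection of TIMP-1 in primary human foreskin fibroblasts exposed to compound for 24 h.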

[12] = read-out: Monokine induced gamma interferon (MIG), CXCL9 (gene 4283); assay: BSK_hDFCGF_MIG: BioMAP Diversity Plus: hDFCGF Assay for Monokine induced gamma interferon (MIG) Biomarker Activity (AID 2283063); details: primary human foreskin fibroblasts; actives raise or lower the signal
Method in brief: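 Endpoint derived by bidirectional fitting relative to DMSO; MIG quantified via ELISA in primary human foreskin fibroblasts harvested 24 h after dosing.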

[13] = read-out: Matrix Metallopeptidase 1 (MMP1), MMP1 (gene 4312); assay: BSK_hDFCGF_MMP1: BioMAP Diversity Plus: hDFCGF Assay for Matrix Metallopeptidase 1 (MMP1) Biomarker Activity (AID 2283064); details: primary human foreskin fibroblasts; actives raise or lower the signal
Method in brief: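 ELISA read-out of MMP1 from human foreskin fibroblasts (primary skin cells), 24 h post-dose. Gain or loss of signal was fitted bidirectionally versus DMSO negative control; cytotoxicity was checked by SRB in parallel cultures.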

[14] = read-out: Vascular cell adhesion molecule 1 (VCAM1), VCAM1 (gene 7412); assay: BSK_hDFCGF_VCAM1: BioMAP Diversity Plus: hDFCGF Assay for Vascular cell adhesion molecule 1 (VCAM1) Biomarker Activity (AID 2283065); details: primary human foreskin fibroblasts; actives raise or lower the signal;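 on AC50: VCAM-1 protein level quantified by ELISA after 24 h chemical exposure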
Method in brief: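 Measured after 24 h chemical treatment of primary human skin fibroblasts, VCAM-1 was detected by ELISA and concentration-response analysed in both directions versus DMSO vehicle.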

[15] = read-out: Plasminogen activator inhibitor-1 (PAI1), SERPINE1 (gene 5054); assay: BSK_hDFCGF_PAI1: BioMAP Diversity Plus: hDFCGF Assay for Plasminogen activator inhibitor-1 (PAI1) Biomarker Activity (AID 2283066); details: primary human foreskin fibroblasts; actives raise or lower the signal
Method in brief: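 Fibroblasts from human foreskin were treated with test chemical. After 24 h, PAI-1 was measured by ELISA. Activity was fitted in both directions relative to DMSO.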

[16] = read-out: Intercellular Adhesion Molecule 1 (ICAM1), ICAM1 (gene 3383); assay: BSK_KF3CT_ICAM1: BioMAP Diversity Plus: KF3CT Assay for Intercellular Adhesion Molecule 1 (ICAM1) Biomarker Activity (AID 2283067); details: primary human keratinocytes with fibroblasts; actives raise or lower the signal
Method in brief: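 Bidirectional curve fitting against a DMSO baseline was applied to ICAM-1 ELISA signal from primary human skin co-cultures harvested 24 h after treatment, with SRB staining of parallel wells for overt cytotoxicity.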

[17] = read-out: Interferon-gamma inducible Protein 10 (IP10), CXCL10 (gene 3627); assay: BSK_KF3CT_IP10: BioMAP Diversity Plus: KF3CT Assay for Interferon-gamma inducible Protein 10 (IP10) Biomarker Activity (AID 2283068); details: primary human keratinocytes with fibroblasts; actives raise or lower the signal
Method in brief: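 In a primary skin co-culture of keratinocytes and fibroblasts, IP-10 is quantified by ELISA at 24 h after dosing. SRB staining of parallel wells monitors overt toxicity. Curves are fitted both directions against DMSO.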

[18] = BSK_KF3CT_SRB: Viability Assessment in the BioMAP Diversity Plus: KF3CT Assay (AID 2283069); details: primary human keratinocytes with fibroblasts;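 further: total protein by sulforhodamine B staining as a cytotoxicity measure; fitted for both signal gain and loss against DMSO baseline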
Method in brief: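 SRB read-out at 560 nm (0.1% stain, TCA-fixed cells) gauges overt cytotoxicity in a human skin keratinocyte–fibroblast co-culture 24 h post-dosing. Signal change was fitted bidirectionally relative to DMSO control.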

[19] = read-out: Interleukin-1 alpha (IL1a), IL1A (gene 3552); assay: BSK_KF3CT_IL1a: BioMAP Diversity Plus: KF3CT Assay for Interleukin-1 alpha (IL1a) Biomarker Activity (AID 2283070); details: primary human keratinocytes with fibroblasts; actives raise or lower the signal
Method in brief: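 Primary skin co-culture (keratinocytes, foreskin fibroblasts), 24 h exposure; ELISA for IL-1a; bidirectional curve fit vs DMSO.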

[20] = read-out: Interleukin-8 (IL8), CXCL8 (gene 3576); assay: BSK_hDFCGF_IL8: BioMAP Diversity Plus: hDFCGF Assay for Interleukin-8 (IL8) Biomarker Activity (AID 2283058); details: primary human foreskin fibroblasts; actives raise or lower the signal
Method in brief: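 Fibroblast monolayers (human foreskin, hDFCGF) received test chemical for 24 h before ELISA detection of IL-8; either increases or decreases relative to DMSO count as activity.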

Measured: AC50

Cc1ccc(O)c(-n2nc3ccccc3n2)c1
not listed: [20]
inactive: all other assays above

FC(F)(F)C(F)(F)C(F)(F)CC1CO1 (configuration not stated)
inactive: [1] | [2] | [3] | [4] | [5] | [6] | [7] | [20] | [8] | [9] | [10] | [11] | [12] | [13] | [14] | [15] | [16] | [17] | [18] | [19]
active: [3] 12.9 µM | [12] 6.18 µM

OCC(F)(F)C(F)(F)C(F)(F)C(F)(F)C(F)(F)C(F)(F)C(F)(F)C(F)(F)CO
active: [3] 44.9 µM and 44.5 µM | [5] 40.9 µM | [6] 30 µM and 42.7 µM | [7] 47.8 µM and 48.7 µM | [8] 39.8 µM and 47.9 µM | [9] 47.9 µM and 46.7 µM | [10] 38.3 µM and 54.8 µM | [11] 46.7 µM and 54.5 µM | [12] 44 µM and 45.1 µM | [13] 55.2 µM and 48.8 µM | [14] 42.5 µM and 21.8 µM | [15] 54.9 µM and 56.4 µM | [16] 42.4 µM and 42.7 µM | [17] 35.2 µM | [18] 50.9 µM and 44.1 µM | [19] 50.4 µM
inactive: [1] | [2] | [4] | [5] | [17] | [19]

O=C1c2c(O)ccc(Nc3ccc(CCO)cc3)c2C(=O)c2c([N+](=O)[O-])ccc(O)c21
inactive: [2] | [4] | [5] | [7] | [20] | [13] | [15] | [18] | [19]
active: [1] 20 µM | [3] 20 µM | [8] 10.4 µM | [9] 8.52 µM | [10] 20 µM | [11] 20 µM | [12] 29.5 µM | [14] 9.03 µM | [16] 15.2 µM | [17] 27 µM

CCN(CC)c1ccc2c(c1)Oc1cc(N(CC)CC)ccc1C21OC(=O)c2ccccc21
active: [5] 1.98 µM | [6] 10 µM | [8] 10.5 µM
inactive: all other assays above

Source: PubChem BioAssay (EPA / NIEHS)
